From the supplement of paper PMC10681739

Legend:
ETS1 = molecular target: T1, ETS1 (UniProt P14921); assay: ETS1 binding intensity (PBM fluorescence), ETS1 alone (arbitrary fluorescence units); higher = stronger binding; conditions: ETS1 concentration 1 nM; RUNX1 concentration 0 nM
T1 sequence: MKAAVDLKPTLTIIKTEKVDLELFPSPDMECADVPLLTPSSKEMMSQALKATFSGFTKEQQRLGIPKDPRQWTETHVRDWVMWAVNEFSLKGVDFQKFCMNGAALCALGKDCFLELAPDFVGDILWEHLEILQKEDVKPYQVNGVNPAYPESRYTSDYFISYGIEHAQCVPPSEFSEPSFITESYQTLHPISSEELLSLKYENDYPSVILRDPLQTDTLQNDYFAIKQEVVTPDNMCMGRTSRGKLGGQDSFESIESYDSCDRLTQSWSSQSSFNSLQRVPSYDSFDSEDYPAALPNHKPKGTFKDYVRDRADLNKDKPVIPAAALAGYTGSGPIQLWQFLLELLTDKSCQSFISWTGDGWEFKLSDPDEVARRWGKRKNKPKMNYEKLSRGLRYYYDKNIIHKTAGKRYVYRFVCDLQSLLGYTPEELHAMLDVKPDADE

RUNX1 [1] = molecular target: RUNX1 (UniProt Q01196); assay: RUNX1 binding intensity (PBM fluorescence), RUNX1 alone (arbitrary fluorescence units); higher = stronger binding; conditions: RUNX1 concentration 2 nM; ETS1 concentration 0 nM
Chain of RUNX1 (Q01196 whole entry): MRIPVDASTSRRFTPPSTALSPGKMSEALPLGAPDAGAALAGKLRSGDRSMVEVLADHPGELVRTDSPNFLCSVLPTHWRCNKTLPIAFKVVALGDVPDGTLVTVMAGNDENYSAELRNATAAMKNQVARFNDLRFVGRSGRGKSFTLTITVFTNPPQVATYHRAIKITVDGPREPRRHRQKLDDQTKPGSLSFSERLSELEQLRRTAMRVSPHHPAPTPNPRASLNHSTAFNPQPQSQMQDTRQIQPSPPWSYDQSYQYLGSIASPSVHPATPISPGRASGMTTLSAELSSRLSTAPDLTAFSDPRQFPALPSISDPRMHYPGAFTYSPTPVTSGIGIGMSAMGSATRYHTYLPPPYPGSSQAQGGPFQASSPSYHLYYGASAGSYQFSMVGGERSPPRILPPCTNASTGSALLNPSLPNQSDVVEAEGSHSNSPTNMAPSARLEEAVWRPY
Description: (§1)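 Cooperative gcPBM on 36-bp genomic probes with neighbouring ETS1 and RUNX1 sites. Recombinant human RUNX1 (2 nM) was incubated alone or with ETS1 (25 nM) and detected with anti-RUNX1 antibody plus Alexa488 secondary. Values are medians over 4 replicate spots; the RUNX1+ETS1 data were normalised to the RUNX1-only data. The probes sit in constant array flanks that are not printed.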

RUNX1 [2] = molecular target: RUNX1 (UniProt Q01196); assay: RUNX1 binding intensity (PBM fluorescence) in presence of ETS1, normalised to RUNX1-only experiment (arbitrary fluorescence units); higher = stronger binding; conditions: RUNX1 concentration 2 nM; ETS1 concentration 25 nM
Description: as §1
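Wherever RUNX1 binding intensity (PBM fluorescence) in presence of ETS1, normalised to RUNX1-only experiment is given: Full-length recombinant human ETS1 or RUNX1 bound to double-stranded 36-bp genomic probes on microarrays, detected by protein-specific primary antibody and Alexa488 secondary, spot fluorescence as median of four replicate spots.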
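Wherever RUNX1 binding intensity (PBM fluorescence), RUNX1 alone is given: Full-length recombinant human RUNX1 bound to double-stranded 36-bp genomic probes on a high-density microarray, scored as Alexa488 fluorescence per spot via anti-RUNX1 antibody, median of four replicate spots.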

Sequence	ETS1 binding intensity (ETS1)	RUNX1 binding intensity (RUNX1 [1])	RUNX1 binding intensity (RUNX1 [2])
AGACCCGGATATGCGCCGGGGACCCCCAGACCGCGC	743	733	969
ACCTCAAGCCCAGGATGTGGTTTGGCCACTATTGAG	1310	804	1680
AGGTCGCCCTCCGGATGCGGTCCCCACACCGCCTGC	1870	857	1490
AGCTGCATTTCCGGGCAGGCAATGAAACCACAGAGT	1100	918	2370
AGAGTCTTTTTTCCTGAGCGTTTGCGGTTTTGACTT	430	10500	19500
CCCACTGATAAGACAGGATGTGGTAAAGAAGCCAGC	5700	776	6790
CTGGTTTCCAACATCCTGTGGGCGGCCTGGTTTCAG	1260	785	2210
GCAGTTTCAAGAGGATGTGGTCTCTTTCACTGCCTG	1160	724	1080
GTAAACTAGCTCTTCCGGTCTGTGGCCCTCACAGGA	2840	824	1500
AATGAAGGAGGGGCAGGATGTGGTCTTGGTGAATCA	2520	746	1440
CATTCAGTAAAAGGATGTGGTTTAGAACAGATGAAA	1230	958	2150
CTGTGAGGCGGAAGTGGCGGGCTCTGTGGGCGCAAG	3860	703	1430
TTGAATATGAAAGGAAGTGGTTAGGTGATGTGTTCT	2370	826	1350
GCAGCTCTGGCAGGATGCGGTTAAATATGTAGCCAC	2030	2690	11300
CCCTCATCTTCCTGCTTCAGGCAGCTGTGGTTTACC	420	1070	1660
CAAGGCACCAACGGATGTGGTATCTGGTGAGGGCTT	2150	846	2430
CACTTCCCCCAGCCTCTCTTTTTAATACCACAATAG	634	3520	3290
GGCCTTCATTACACAGGATGCGGTTGAAATGCATCA	4110	931	1630
TTGCCATTCCAGGAAATGAGCTTACCACATTGACTG	1980	798	1070
GCCGCTGCCTCTTCCTGTGTGGTTTTTCAGGGCTTA	651	1050	2920
CTGGTAGAAAAGGAAGCAGGTTGTGGTGAGCATTTA	837	767	932
TCCTATATACTTCCGTTTGCCTCGCGGTTTCTTTCT	1300	2730	4520
GATCTGTGCTCAGGATGTGGTGAGAGAATAAGGAAG	1210	753	1050

Sequence	ETS1 binding intensity (ETS1)	RUNX1 binding intensity (RUNX1 [1])	RUNX1 binding intensity (RUNX1 [2])
TGGATGGCAAGCAACGGAAACCGCAAACAGGGCTGT	1700	15600	26600
AGGGGAGGAACCAGGAAGTTGTGGTAAACTGTAGCA	2490	982	2360
TTTCTGACACTCTCAGGATGTGGGTTTTCACACTGT	1190	828	1320
TGGGGACCACTGTCAGGATGTGGTCACTGGAGTCAC	1020	831	1540
CATAGACCGGATGCCTCGTCAACCACAGAAACCAAT	2620	1000	2940
GCCGTAGCGGAAGAGTGTTCGTGGTCATGTGACGCC	671	718	1160
GCGCAAAGCCGGAAGGAGGGGTTTGCGGCTGGGGAG	1730	769	1360
TTTTCTTTCCTAGGAAGTGGTTGCTGGGTTCTGAGG	785	831	872
GCCACACTGGCGGAAATGGTGGTTACTGTTCGAGCC	3510	711	1560
TCCTAAAGCAGGAAATAGTGAGGCTACCGCAGTGTC	4180	713	1090
GCACCACCGGAAGTAGGGCTCAACCACCGCTCATTT	10300	1000	1980
CTCATTGACAGGAAGTCTAACCACAGGCTTAGGCCC	3730	1400	6750
ACAGTCGCACCGGAAGCTGCCCGCGGTGTTGACACA	8580	700	1360
TTTGTAAGAGGAGGAAGTGGTTTGTAAGAGGAGAAA	2180	835	1270
TGCAAAAAAACAGGAAACACCCAGCCGCAAATTATA	1740	863	1230
TGACTAAGACCGGAAGAAACCACAAAAACACAAAAA	2580	2700	4540
GTTGCAGGAAACGATGGGTTTTGTGGTATGAACTGC	813	829	1700
AGTAGAGGAGGAAGTTAAATGTGGTTTTCTGGGTGG	864	857	1130
AGAAGCTGCAGTCCCGGAAGCGGTTTTAGGGGGCCG	4220	725	1310
GAAGCTCCCCAAACAGGATGTGGTTAGGGAGAGGGG	8040	879	4090
CAGGCTCGCCACAGGGGAAGTGGTTAGGGCGGGTCC	684	775	890
TCACTCTAACAGGATATTGTGGTTAACTATGTTGCC	2460	2580	14800
AACTGGGCGGAAAGAACGGCTAACCGCAAGCTGCCG	429	11800	23900

Sequence	ETS1 binding intensity (ETS1)	RUNX1 binding intensity (RUNX1 [1])	RUNX1 binding intensity (RUNX1 [2])
CCATTTCCGCGCACGTCTGCAGATGCGGTAGTCGAT	413	853	1830
CCCACCCGGAAATGAGCCAACAGTGGTTTCGCCCCG	1590	782	1380
ATGGTGTAGAGAGGATGTGGGCTTTAAGGTCAGAGA	1140	706	1000
CACCCCCCCAGTGCAGGAAGTGGTTTTCGAGGGCAG	4490	908	1790
AAGTGAAGAGCTTCCGCCGGGAGACCGCGGCTGCAG	592	737	1250
AACAGACAGGATGTGGCCTCTGCCAAAACCACCATC	3250	869	2310
GTTGGGCTTTGAGGATGTGGGTTCTAGAAGTTTACA	928	890	1050
CAGCTGACAGGAAGGAGAGAACCACAGACAGTGCGA	782	801	1260
TAGCCACGAACCGGAAACGTTAAACCACAGCTCCGT	9650	994	5730
ATCTTTTGATGAGGATGTGGTTTCCAGGCAGGTGCT	836	902	1620
AATCCCGGAAACGCGGATTCAGCGGAGCGCGGTGAC	1280	735	1260
TTGGTGACCTCTTCCTGTCCGCTGTGGTGTTGTTAC	1080	841	2350
GGAAAAGGAAGTGGCTTTGACTTGCGGGCAGGGAGA	1020	733	2560
CTGAAAAACCGGAAGTGGGTGGTTTGAAACGTAAAT	18000	776	4130
GGCCTGTCACACACAGGAAGCGGTCACAGAAAAGCT	4530	795	2140
CATGGGGAGGAGGAAGTGGTGGCGGCCGCAGGCCAG	1040	799	1070
GGTGGCCGCCGGAAGTGTGACCGCGGGAGGGGAGTG	7650	743	2690
TGCAGTCGTGAAAAAGGAAGTGGTTAAAGTGGCTAC	3680	753	1600
CCGGGACAGGAAGAGGCTGGGGACCGCGGCGAAGGT	1440	710	1030
TTCTATCCTGCCTTGCATGTCTTTAACCACACTGAG	396	1800	1720
CAACCCGGAAGCACTAACGGAGAAACCGCAACTCGG	729	3460	12700
GCTAGACAGGAAACAGTGAGCTTCTGTGGGCAGGAG	2770	758	1060
GCACAGGCCGGAAGGAAAAGGGTTGTGGGGCTCATT	1290	814	952

Sequence	ETS1 binding intensity (ETS1)	RUNX1 binding intensity (RUNX1 [1])	RUNX1 binding intensity (RUNX1 [2])
TATCTCCTATCTCCAGGAAGTGGTTAGCCCTAGGAG	3210	811	1870
AACAGGCAAAGGACAGGATGTGGTGAGCGTCGGCCC	4150	774	3040
AACAGGAAGTGGTCTTAGAGATCATGCGGTTCAGAG	2220	787	2350
ACACCCCAGGCAGGATGTGGTAGGGGTTGCCCCAGA	2740	741	2080
CAGATTCCCGGAAAGGGGGACATGTAGCCGCAAAAG	509	815	1040
TCATGCTGCTTCCTGCCCAACCCGCAGTTCCGATAA	890	1120	2350
GAAGTGTGCTCTTCCGGTACCTGCGGTTCGTTGCGC	1770	808	2670
TGCATGTGCAGCAGAGGAAACCACAAGTTATTCCCT	557	1110	1600
TGACATGGCTTCCGCCTTGGGCTTTGTGGTCTCCCA	513	890	1760
CAGCTCTCTCGCTTCCTGTGGTGTAAACATGAAGCA	1570	964	1500
TCTGTCGTCCCACTTCCTGCTGCGGTTTCCACCTCG	3340	8620	21300
GCATTTACGGGCAGGAAATGAAACCACAGAGTACAA	5420	1360	3610
GGGGACCGGAAAGGGAGGGGTGGGCCGCAGGCGCCG	786	766	1150
TCTCTATGGTTTCCGTTGGGTGTGTGGTTTTTTTGT	579	1130	2050
GGAGGAAGTGACACCCACCCACTGCCCCCGCAAGGT	962	797	963
ATTTCCATTTCCGGACTCTTCTCCTGCCCGCAGGGC	2270	1220	3660
TACAGCCAGGAAATGGGGAGGGTGCTGCGGGCGGCA	858	742	917
AAGTTGATTTCCGGGTAGTCTGTGGTTTCCTAATCA	1040	1210	3880
CAAGTAATCTGCTCAGGAAGTGGTTTGAATAGAGGA	2540	743	977
CTTAGAGTACCAGGATGTGGTTTGGCCTGGGGGTGG	1790	1000	1800
GGCGGGACTTCCGGCGTCTCCCCTCGGCGGTTGCTT	2330	751	1980
CTCTGGCAGGAAGCTCTGAGGGCTAAACCACAAAAA	1110	989	1820
CCCTACCTCTCCTTCCTGCCACAAGGGAAAGTCACT	508	1390	2550
